# Experimental data from PubChem BioAssay AID1010 (Sanford-Burnham Center for Chemical Genomics, 2008).
# Hit rate of the full screen: of about 48,000 compounds, about 160 (0.33%) were called active.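 The calls were made as follows: active = survival measured by cellular ATP above 50% at 15 µg/ml in the first screen; inactive = the rest.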 This excerpt belongs to a sample that is enriched for actives.
# Experiment: protection against thapsigargin ER stress killing – CSM14.1 cells, ATP luminescence, primary screen (AID 1010);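 also: cell death triggered by about 15 µM thapsigargin; ATP read 24 h after thapsigargin was added; plate controls were thapsigargin with DMSO for no effect and DMSO without thapsigargin for full effect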
# Conditions: CSM14.1 thapsigargin ER stress survival, stronger effect = higher value, screened at 15 µg/mL (by protocol)
row,SMILES,relative survival (cellular ATP)
1,O=C(O)CCN1C(=O)/C(=C/c2ccc(-c3cc(Cl)ccc3Cl)o2)SC1=S,64% (active)
2,CC(=O)N1C(=O)c2cccc3cccc1c23,17.3% (inactive)
3,Cc1c(OCC(=O)c2ccc(F)cc2)ccc2c3c(c(=O)oc12)CCCC3,0.4% (inactive)
4,Cn1nc(-c2ccc(Br)cc2)cc1N,-2.2% (inactive)
5,O=C(CNC(=O)C(c1ccccc1)c1ccccc1)N/N=C/c1cn[nH]c1-c1ccccc1,49.7% (inactive)
6,CC1=NN(c2ccc(S(N)(=O)=O)cc2)C(=O)/C1=C\c1ccc(-c2cc([N+](=O)[O-])ccc2C)o1,-4.8% (inactive)
7,CC(=O)C1=C(O)C(=O)N(CC2CCCO2)C1c1ccc(C(C)C)cc1 (configuration not stated),-5.9% (inactive)
8,COc1cc(OC)cc(C(=O)Nc2ccc3nn(-c4ccc(F)cc4)nc3c2)c1,4% (inactive)
9,COc1ccc(NC(=O)/C(C#N)=C/c2ccccc2[N+](=O)[O-])cc1,2.4% (inactive)
10,O=C(NC(CO)(CO)CO)c1cccc(-c2ccc(O)cc2)c1,-1.2% (inactive)
11,COc1ccc(N2C(=O)c3ccc(C(=O)Nc4cccc(O)c4)cc3C2=O)cc1,2% (inactive)
12,O=C(NCCC1=CCCCC1)c1cc(Cl)ccc1[N+](=O)[O-],5.6% (inactive)
13,CCc1c(C)sc(NC(=O)CCc2ccc(OC)cc2)c1C#N,4.9% (inactive)
14,CCn1c(C(O)c2cc(OC)ccc2OC)nc2ccccc21 (configuration not stated),1.7% (inactive)
15,COc1ccc(NC(=O)c2cccc(N3C(=O)c4ccc(C(=O)Nc5ccc(OC)cc5)cc4C3=O)c2)cc1,0.4% (inactive)
16,Cc1ccc(Cl)cc1NC1=CC(=O)CC(C)(C)C1,10.7% (inactive)
17,CC1(C)CC(=O)C2=C(C1)Nc1ccccc1N(C(=O)Cc1ccccc1)C2c1cccc(F)c1 (configuration not stated),0.5% (inactive)
18,O=c1[nH]c(=O)n(-c2ccc(Cl)cc2)c(O)c1/C=C1/C=CC=N1,64.8% (active)
19,COC(=O)C1=C(C)N=c2s/c(=C\c3ccc(N(C)C)cc3)c(=O)n2C1c1ccccc1Cl (configuration not stated),0.6% (inactive)
20,COc1cccc(C(=O)Nc2ccccc2C(F)(F)F)c1,5.4% (inactive)
21,C/C(CC(=O)Nc1ccc(Nc2ccccc2)cc1)=N\NC(=O)c1ccccc1C,16.5% (inactive)
22,CCCCc1ccc(/C=N/Nc2ccc([N+](=O)[O-])cc2)s1,5% (inactive)
23,COC(=O)C1=C(C)NC2=C(C(=O)CC(c3ccc(OC)c(OC)c3)C2)C1c1ccc(OC)c(OC)c1 (configuration not stated),8.8% (inactive)

row,SMILES,relative survival (cellular ATP)
1,CCOCCOC(=O)c1ccc(NC(=O)c2ccccc2C)cc1,7.2% (inactive)
2,Cc1ccc(C(=O)Nc2ccc(Cl)cc2)o1,2.1% (inactive)
3,O=C(Nc1ccc(Cc2ccncc2)cc1)C(c1ccccc1)c1ccccc1,43.5% (inactive)
4,O=C(CCc1ccccc1)Nc1ccccc1-c1ccccc1,2.5% (inactive)
5,CCOC(=O)C(=Cc1ccc(-c2cccc(Cl)c2Cl)o1)C(=O)OCC,5.9% (inactive)
6,CCOCCOCCN1C(=O)c2ccccc2C1=O,6.5% (inactive)
7,O=C(COc1ccccc1)Nc1cccc(NC(=O)c2ccco2)c1,9% (inactive)
8,COC(=O)c1ccc(C2Nc3ccccc3NC3=C2C(=O)CC(c2ccccc2)C3)cc1 (configuration not stated),3.7% (inactive)
9,O=C1C(=O)N(Cc2ccccc2)C(c2ccc(F)cc2)/C1=C(/O)c1ccccc1 (configuration not stated),6.2% (inactive)
10,COc1ccc(CCN2C(=O)CC(Cc3ccc(Cl)cc3)C2=O)cc1OC (configuration not stated),10.7% (inactive)
11,COC(=O)C1=C(C)NC2=C(C(=O)c3ccccc32)C1c1ccc(-c2ccc([N+](=O)[O-])cc2C)o1 (configuration not stated),7.6% (inactive)
12,O=C(Nc1ccc(Br)c(Cl)c1)C(c1ccccc1)c1ccccc1,4.5% (inactive)
13,CC(NC(=O)C(F)(Cl)C(F)(F)F)c1ccccc1 (configuration not stated),-2.2% (inactive)
14,Cc1ccccc1NC(=S)N1CCN(c2cccc(Cl)c2)CC1,6.6% (inactive)
15,O=c1[nH]c(=S)n(-c2cccc(Cl)c2)c(O)c1/C=C1/C=CC=N1,8.4% (inactive)
16,COc1ccc(NC(=O)c2cccc(F)c2)cc1OC,24.8% (inactive)
17,COCCCN1C(=O)c2cccc3cccc(c23)C1=O,0.8% (inactive)
18,Oc1c(/C=C2/C=Nc3ccccc32)sc(=S)n1Cc1ccccc1,11% (inactive)
19,CCOc1cc(C2NC(=S)NC(C)=C2C(=O)Nc2ccccc2C)ccc1O (configuration not stated),-0.3% (inactive)
20,Cc1ccc(C(=O)Nc2ccc(NC(=O)c3ccccc3)cc2)cc1S(=O)(=O)N1CCOCC1,5% (inactive)
21,CCc1cccc(C)c1NC(=O)c1ccc(C)c([N+](=O)[O-])c1,0.4% (inactive)
22,NC(=O)c1c(NC(=O)c2ccccc2F)sc2c1CCCCCC2,57.3% (active)
23,COc1ccc(C2CC(=O)C3=C(C2)Nc2ccccc2NC3c2cccc(C)c2)cc1 (configuration not stated),102% (active)

row,SMILES,relative survival (cellular ATP)
1,CSCCOC(=O)COc1ccc(/C=N/NC(=O)c2ccc(CN3CCOCC3)cc2)cc1,9.5% (inactive)
2,O=C1/C(=C/c2ccc(F)cc2)SC(=S)N1c1ccc(F)cc1,-1.4% (inactive)
3,OC1(C#Cc2ccccc2)CCN(Cc2ccccc2)CC1,-6% (inactive)
4,CCOc1ccc(-n2c(O)c(C=C3C=CC=N3)c(=O)[nH]c2=O)cc1,2.3% (inactive)
5,Cc1ccc(NC(=O)CC2Nc3cc(C)c(C)cc3NC2=O)cc1 (configuration not stated),6.1% (inactive)
6,NS(=O)(=O)c1ccc(CCNC(=O)c2cccs2)cc1,-2.4% (inactive)
7,COc1ccc(C2CC(c3cccs3)=NN2c2ccc(F)cc2)cc1OC (configuration not stated),3.6% (inactive)
8,CONC(=O)c1ccc(C(=O)c2cc(OC)ccc2OC)cc1,6.5% (inactive)
9,Cc1cc(=O)oc2cc(OCC(=O)OCc3ccccc3)ccc12,1.2% (inactive)
10,CC1=C(C(=O)Nc2ccccc2)C(c2ccc3c(c2)OCO3)NC(=S)N1 (configuration not stated),10.1% (inactive)
11,COc1ccccc1CC(=O)Nc1ccc(F)cc1F,6.1% (inactive)
12,CCN(C(=O)c1ccccc1)c1ccccc1,-4.6% (inactive)
13,COc1cc(OC)cc(C(=O)Nc2cccc(S(N)(=O)=O)c2)c1,-2.7% (inactive)
14,CCN1C(=O)/C(=C/c2ccc(NC(=O)c3ccc4ncccc4c3)cc2)SC1=S,8.8% (inactive)
15,CSc1ccc(CN2CCN(C(=O)c3cccc(F)c3)CC2)cc1,7.7% (inactive)
16,CCOc1c(Br)cc(/C=C2/C(=O)NN(c3ccccc3)C2=O)cc1OC,5% (inactive)
17,COc1cc(/C=N/n2cnnc2)cc(Br)c1OCCOc1ccc(C(C)(C)C)cc1,6.5% (inactive)
18,Cc1ccc(C2=NNC(c3ccc(Cl)cc3Cl)S2)cc1 (configuration not stated),-7.4% (inactive)
19,Cc1ccc(N2C(=O)/C(=C/c3sccc3C)SC2=S)cc1,9.2% (inactive)
20,Cc1c(OCC(=O)N(C)C)ccc2c3c(c(=O)oc12)CCCC3,4.4% (inactive)
21,NC(=O)C1(N2CCCCC2)CCN(C(=S)Nc2ccc(Cl)cc2)CC1,-1.2% (inactive)
22,CCOC(=O)CCc1c(C)nc2c(C)c(-c3ccc(C)cc3)[nH]n2c1=O,8.2% (inactive)
23,CCCCOc1ccccc1C1Nc2ccccc2NC2=C1C(=O)CC(c1ccc(OC)c(OC)c1)C2 (configuration not stated),76.5% (active)

row,SMILES,relative survival (cellular ATP)
1,CS(=O)(=O)N1CCN(Cc2ccc(Br)cc2)CC1,-1.6% (inactive)
2,CCOc1ccc(/C=N/N2CCN(c3ccccc3OC)CC2)cc1OC,5.2% (inactive)
3,NC(=O)c1c(NC(=O)c2ccc(Br)cc2)sc2c1CCCCCC2,3.1% (inactive)
4,COc1ccc(C(=O)Nc2sc3c(c2C(N)=O)CCCC3)cc1,13.7% (inactive)
5,COc1ccc(CN2CCN(C(=O)c3cccc(Cl)c3)CC2)cc1OC,2.9% (inactive)
6,CN(C1=NS(=O)(=O)c2ccccc21)c1ccccc1,3.5% (inactive)
7,CC(C)=N/N=C1/NC(=O)C(CC(=O)Nc2ccc(C)c(C)c2)S1 (configuration not stated),2% (inactive)
8,COc1cc(OC)c(C2NC(=S)NC(C)=C2C(=O)Nc2ccc(Cl)cc2)cc1OC (configuration not stated),7.2% (inactive)
9,Cc1c(C(=O)Nc2ccc(NC(=O)c3ccc(C(C)(C)C)cc3)cc2)cccc1[N+](=O)[O-],0.1% (inactive)
10,O=C(c1ccc(C#CC2(O)CCCCC2)cc1)N1CCN(c2ccccc2Cl)CC1,94.4% (active)
11,CCN(C(=O)c1sc(NC(=O)c2ccc(Cl)cc2)c(C#N)c1C)C1CCCCC1,2.3% (inactive)
12,CCN(CC)S(=O)(=O)c1ccc(NC(=O)c2ccc(OC)c(I)c2)cc1,0.8% (inactive)
13,NNC(=O)c1n[nH]c2c1CCCCCCCCCC2,-1.8% (inactive)
14,COCCCNC(=O)c1ccccc1C,0.6% (inactive)
15,Cc1cc(OCC(=O)Nc2ccccc2C(N)=O)cc(C)c1Cl,2.7% (inactive)
16,COc1ccc(C2/C(=C(\O)c3ccc(Cl)cc3)C(=O)C(=O)N2CCCn2ccnc2)cc1 (configuration not stated),13% (inactive)
17,O=c1nc2cc3[nH]c4c(=O)c5ccccc5c4[nH]c3cc2n1,12.2% (inactive)
18,O=C1OC(c2ccc(NC(=O)C(F)(F)F)cc2)(c2ccc(NC(=O)C(F)(F)F)cc2)c2ccccc21,6.6% (inactive)
19,COc1cccc(OCCCCOc2ccccc2OC)c1,6% (inactive)
20,O=C(NC(NC(=S)N1CCOCC1)C(Cl)(Cl)Cl)c1cccc([N+](=O)[O-])c1 (configuration not stated),0.9% (inactive)
21,O=C(CCCN1C(=O)c2cccc3cccc(c23)C1=O)N1CCN(Cc2ccc3c(c2)OCO3)CC1,77.5% (active)
22,O=C(Nc1ccc(Br)cn1)c1cc2n(n1)C(C(F)(F)F)CC(c1cccs1)N2 (configuration not stated),-3.5% (inactive)
23,COc1cc(C2NC(=S)NC(C)=C2C(=O)Nc2ccccc2)ccc1O (configuration not stated),3.8% (inactive)
